Assay results as given in paper PMC11996681, “Interfacial water confers transcription factors with dinucleotide specificity”.

Key:
Experiment in all cases: HT-SELEX; SELEX buffer: 10.4 mM Tris-HCl pH 7.5, 51.4 mM NaCl, 1.4 mM MgCl2, 4% glycerol, 100 uM EGTA, 0.7 mM DTT, 3.7 ug/ml poly-dI-dC, 1.4 uM ZnSO4; room temperature (2); high values mean tight binding
Conditions in all cases: protein: recombinant; dsDNA, one strand shown
[1] = target: BARHL2 DBD ctrl (unmutated, SELEX) (human, UniProt Q9NY43 227-293)
[2] = target: BARHL2 DBD T278I/T285N (HMX3) (human, UniProt Q9NY43 227-293, T278I;T285N)
BARHL2 DBD T278V (EMX1) = BARHL2 DBD T278V (EMX1) (human, UniProt Q9NY43 227-293, T278V)
[3] = target: BARHL2 DBD T278I (NKX1.2) (human, UniProt Q9NY43 227-293, T278I)
BARHL2 DBD T285M (NANOG) = BARHL2 DBD T285M (NANOG) (human, UniProt Q9NY43 227-293, T285M)
[4] = target: BARHL2 DBD T278I/T285V (HOXB13) (human, UniProt Q9NY43 227-293, T278I;T285V)
[5] = target: BARHL2 DBD T278N/T285I (PBX1) (human, UniProt Q9NY43 227-293, T278N;T285I)
[6] = target: BARHL2 DBD T278V/T285A (ALX4) (human, UniProt Q9NY43 227-293, T278V;T285A)
[7] = target: BARHL2 DBD T278I/T285M (HOXA3) (human, UniProt Q9NY43 227-293, T278I;T285M)
[8] = target: BARHL2 DBD T278V/T285M (MEOX2) (human, UniProt Q9NY43 227-293, T278V;T285M)
[9] = target: BARHL2 DBD T278I/T285A (CDX1) (human, UniProt Q9NY43 227-293, T278I;T285A)
[10] = target: BARHL2 DBD T278I/T285S (DLX1) (human, UniProt Q9NY43 227-293, T278I;T285S)
[11] = target: BARHL2 DBD T278N/T285Q (SIX6) (human, UniProt Q9NY43 227-293, T278N;T285Q)
BARHL2 DBD T285A (LBX1) = BARHL2 DBD T285A (LBX1) (human, UniProt Q9NY43 227-293, T285A)
[12] = target: BARHL2 DBD T278N/T285R (PKNOX1) (human, UniProt Q9NY43 227-293, T278N;T285R)
Sequence of BARHL2 DBD T278N/T285R (PKNOX1) (Q9NY43 227-293 T278N/T285R): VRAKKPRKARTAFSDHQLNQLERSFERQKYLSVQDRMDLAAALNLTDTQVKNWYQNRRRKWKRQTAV

Sequence of BARHL2 DBD T285M (NANOG) (Q9NY43 227-293 T285M): as the sequence (Q9NY43 227-293 T278N/T285R) above, with N52T, R59M counted along it
Sequence of BARHL2 DBD T278N/T285I (PBX1) (Q9NY43 227-293 T278N/T285I): as the sequence (Q9NY43 227-293 T278N/T285R) above, with R59I counted along it
Sequence of BARHL2 DBD T278I/T285M (HOXA3) (Q9NY43 227-293 T278I/T285M): as the sequence (Q9NY43 227-293 T278N/T285R) above, with N52I, R59M counted along it
Sequence of BARHL2 DBD T278N/T285Q (SIX6) (Q9NY43 227-293 T278N/T285Q): as the sequence (Q9NY43 227-293 T278N/T285R) above, with R59Q counted along it
Sequence of BARHL2 DBD T278I/T285N (HMX3) (Q9NY43 227-293 T278I/T285N): as the sequence (Q9NY43 227-293 T278N/T285R) above, with N52I, R59N counted along it
Sequence of BARHL2 DBD T285A (LBX1) (Q9NY43 227-293 T285A): as the sequence (Q9NY43 227-293 T278N/T285R) above, with N52T, R59A counted along it
Sequence of BARHL2 DBD T278I/T285A (CDX1) (Q9NY43 227-293 T278I/T285A): as the sequence (Q9NY43 227-293 T278N/T285R) above, with N52I, R59A counted along it
Sequence of BARHL2 DBD T278V/T285M (MEOX2) (Q9NY43 227-293 T278V/T285M): as the sequence (Q9NY43 227-293 T278N/T285R) above, with N52V, R59M counted along it
Sequence of BARHL2 DBD T278I (NKX1.2) (Q9NY43 227-293 T278I): as the sequence (Q9NY43 227-293 T278N/T285R) above, with N52I, R59T counted along it
Sequence of BARHL2 DBD T278I/T285S (DLX1) (Q9NY43 227-293 T278I/T285S): as the sequence (Q9NY43 227-293 T278N/T285R) above, with N52I, R59S counted along it
Sequence of BARHL2 DBD T278V (EMX1) (Q9NY43 227-293 T278V): as the sequence (Q9NY43 227-293 T278N/T285R) above, with N52V, R59T counted along it
Sequence of BARHL2 DBD T278I/T285V (HOXB13) (Q9NY43 227-293 T278I/T285V): as the sequence (Q9NY43 227-293 T278N/T285R) above, with N52I, R59V counted along it
Sequence of BARHL2 DBD T278V/T285A (ALX4) (Q9NY43 227-293 T278V/T285A): as the sequence (Q9NY43 227-293 T278N/T285R) above, with N52V, R59A counted along it
Sequence of BARHL2 DBD ctrl (unmutated, SELEX) (Q9NY43 227-293, stated change not applied): as the sequence (Q9NY43 227-293 T278N/T285R) above, with N52T, R59T counted along it

Sequence | binding signal [1] [fold enrichment] | binding signal [2] [fold enrichment] | binding signal (BARHL2 DBD T278V (EMX1)) [fold enrichment] | binding signal [3] [fold enrichment] | binding signal (BARHL2 DBD T285M (NANOG)) [fold enrichment] | binding signal [4] [fold enrichment] | binding signal [5] [fold enrichment] | binding signal [6] [fold enrichment] | binding signal [7] [fold enrichment] | binding signal [8] [fold enrichment] | binding signal [9] [fold enrichment] | binding signal [10] [fold enrichment] | binding signal [11] [fold enrichment] | binding signal (BARHL2 DBD T285A (LBX1)) [fold enrichment] | binding signal [12] [fold enrichment]
TAATTG | 43.5 | 17.6 | 11.2 | 13.1 | 6 | 13.3 | 10.4 | 4.9 | 11.5 | 8.5 | 14 | 16.2 | 5.8 | 8 | 1.8
TAACCG | 2.1 | 2 | 1.6 | 1.5 | 2.3 |  | 3.7 | 1.9 | 1.5 | 1.5 | 1.9 | 1.7 | 4.1 | 3.5 | 4.9
TAATGG | 7.8 | 1.9 | 7.6 | 8 | 6.2 | 7.7 | 9.1 | 3.7 | 8.4 | 7.6 | 6.2 | 8.1 | 7 | 4.7 | 
TAATCG | 9.7 | 12.6 | 8 | 9.4 | 7.6 | 5.9 | 8.1 | 5.1 | 11.4 | 8.5 | 9.9 | 10.9 | 6.7 | 9 | 2.6
TAAGTG | 6.2 | 8.6 | 5.9 | 6.1 | 4.4 | 4 | 2.5 | 3.7 | 5 | 4.4 | 6.4 | 6.2 | 2.6 | 6.1 | 1.3
TAAACG | 28 | 4 | 7.8 | 6.6 | 3.8 | 2.4 | 2.8 | 3.3 | 2.5 | 3.1 | 3.7 | 4.7 | 2.4 | 6.3 | 1.6
TAAGCG | 3 | 2.4 | 3.2 | 2.4 | 3.6 |  | 1.4 | 1.9 | 2.4 | 2.7 | 1.8 | 1.9 | 1.6 | 2.9 | 
TAAATG | 12.6 | 1.9 | 5.9 | 5 | 3.4 | 4.3 | 3.3 | 2.2 | 2.9 | 3 | 3.2 | 4 | 2 | 4.1 | 
